# According to PubChem BioAssay:
# Where “and” joins values, the source holds several entries; their conditions need not be identical. Identical values can stand only once. For part of these data: Entries with a potency or affinity are not part of this list. Calls of active or inactive are those of the source.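 The calls were made as follows, unless noted: active = compounds whose cell count with miR-34 switched on is under 0.7 times the count with it off; inactive = the rest.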
# Tests used:
# [1] = polyglutamine-triggered caspase-3 activation inhibitors, cell-based (AID 1583); conditions: polyglutamine-induced caspase-3 activation, cell assay; stronger effect = higher value;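 tested at 10 µM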
# [2] = suppressors of polyQ aggregation in yeast, 75Q-TubU reporter (AID 1593); conditions: Yeast 75Q polyglutamine aggregation reporter
# [3] = rescue of polyQ-huntingtin neuronal dysfunction in worms, whole organism, C. elegans mechanosensory neurons, N-terminal huntingtin (AID 1599); conditions: touch response, stronger effect = higher value
# [4] = inhibitors of mitochondrial cytochrome c release, biochemical, purified mitochondria (AID 1603); conditions: stronger effect = lower value;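 also: mouse liver mitochondria challenged with calcium chloride; signal normalized to the plate average as 100%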
# [5] = inhibitors of polyQ protein aggregation (AID 1604); conditions: polyglutamine-induced protein aggregation inhibition assay; stronger effect = higher value; tested at 2.5 µM
# [6] = enhancers of glutamate uptake in motor neurons, MN-1 cell line (AID 1612); conditions: MN-1 motor neuron cells, stronger effect = higher value;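 also: tested at 1 µM final; 0% = mean of DMSO vehicle wells on each plate; positive means more glutamate uptake than control and negative means less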
# [7] = suppressors of polyglutamine aggregation in yeast, 75Q-TubH (AID 1616); conditions: S. cerevisiae 75Q-TubH polyglutamine aggregation suppression; stronger effect = higher value
# [8] = hESC survival regulators, cell-based (AID 493140; call rule not given here;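 also: cells exposed to compounds for four days before counting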); conditions: human embryonic stem cell survival screen; stronger effect = higher value
# [9] = liver-stage malaria parasite growth inhibition, primary screen, cell-based, HepG2, luciferase luminescence, HepG2 viability (AID 624349; in the data active = parasite load remaining mostly below about 12%, no sharp cut-off; inactive = mostly above about 10%;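 also: 100% = mean of DMSO negative control wells on the same plate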); conditions: P. berghei liver stage in HepG2, luciferase luminescence, concentration not given here; parasite load remaining: stronger effect = lower value; viability: measured here: HepG2 viability without parasites
# [10] = target: 6-phosphogluconate dehydrogenase, decarboxylating (Homo sapiens) (UniProt P52209); experiment: 6PGD enzyme inhibitors, primary screen, biochemical, human, recombinant enzyme, NADPH absorbance (AID 1159550;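 active = at least 20% inhibition of 6-phosphogluconate dehydrogenase activity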); conditions: recombinant 6PGD, NADPH absorbance 341 nm; at 10 µM; stronger effect = higher value
# Chain of 6-phosphogluconate dehydrogenase, decarboxylating (Homo sapiens) (P52209 whole entry, looked up): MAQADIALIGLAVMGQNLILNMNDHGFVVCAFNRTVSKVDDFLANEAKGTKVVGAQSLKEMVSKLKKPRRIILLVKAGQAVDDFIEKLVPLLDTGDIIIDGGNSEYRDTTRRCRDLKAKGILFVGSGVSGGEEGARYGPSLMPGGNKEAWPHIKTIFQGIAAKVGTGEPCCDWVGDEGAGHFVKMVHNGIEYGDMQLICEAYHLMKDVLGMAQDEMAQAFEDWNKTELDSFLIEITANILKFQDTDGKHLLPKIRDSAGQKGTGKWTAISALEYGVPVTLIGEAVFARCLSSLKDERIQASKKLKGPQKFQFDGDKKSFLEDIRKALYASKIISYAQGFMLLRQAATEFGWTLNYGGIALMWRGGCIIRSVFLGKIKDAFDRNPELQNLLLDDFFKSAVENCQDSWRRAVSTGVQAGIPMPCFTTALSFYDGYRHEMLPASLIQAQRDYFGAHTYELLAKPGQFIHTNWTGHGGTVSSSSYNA
# [11] = differential killing of epithelial or mesenchymal cells, primary screen, imaging, PC-3E GFP, TEM4-18 mCherry, co-culture (AID 1345086;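 active = compounds killing one labelled cell type while sparing the other, by normalised counts and ratio limits, not self-fluorescent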;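 as to all read-outs here: cells exposed to compound for 72 h before imaging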;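 as to red/green cell ratio (normalised): normalised mesenchymal count divided by normalised epithelial count so high means epithelial killing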); conditions: imaging cell counts, at 1 µM; for red/green cell ratio (normalised): actives lie on both sides, counts scaled to control wells, 1 = unselective
# [12] = sensitizers of A549 cells to miR-34 induction, primary screen, imaging, A549 dox-inducible miR-34, nuclei and caspase counts (AID 1347080); conditions: A549 miR-34 inducible, Hoechst nuclei count, 48 h
# [13] = survival rescue of mitochondrial mutant cells in low glucose, primary screen, MELAS cybrids, Rieske KO mouse fibroblasts, CellTiter-Glo (AID 1508586;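 active = mean z-score across replicates of 1.96 or higher in either the MELAS or the Rieske mutant cell line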;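 also: z relative to plate mean and SD of compound and empty wells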)
# [14] = target: Mitogen-activated protein kinase 7 (Homo sapiens) (UniProt Q13164); experiment: ERK5 transactivation activators in reporter cells, primary screen, cell-based, HTS (AID 1508626;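 active = luciferase signal above three times the same-plate solvent-only control wells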;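 also: luciferase driven by Gal4-ERK5 fusion binding five Gal4 sites before minimal TATA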); conditions: HeLa Gal4-ERK5 transactivation, 18 h, at 5 µM, stronger effect = higher value
# Chain of Mitogen-activated protein kinase 7 (Homo sapiens) (Q13164 whole entry, looked up, the tested form may be a part): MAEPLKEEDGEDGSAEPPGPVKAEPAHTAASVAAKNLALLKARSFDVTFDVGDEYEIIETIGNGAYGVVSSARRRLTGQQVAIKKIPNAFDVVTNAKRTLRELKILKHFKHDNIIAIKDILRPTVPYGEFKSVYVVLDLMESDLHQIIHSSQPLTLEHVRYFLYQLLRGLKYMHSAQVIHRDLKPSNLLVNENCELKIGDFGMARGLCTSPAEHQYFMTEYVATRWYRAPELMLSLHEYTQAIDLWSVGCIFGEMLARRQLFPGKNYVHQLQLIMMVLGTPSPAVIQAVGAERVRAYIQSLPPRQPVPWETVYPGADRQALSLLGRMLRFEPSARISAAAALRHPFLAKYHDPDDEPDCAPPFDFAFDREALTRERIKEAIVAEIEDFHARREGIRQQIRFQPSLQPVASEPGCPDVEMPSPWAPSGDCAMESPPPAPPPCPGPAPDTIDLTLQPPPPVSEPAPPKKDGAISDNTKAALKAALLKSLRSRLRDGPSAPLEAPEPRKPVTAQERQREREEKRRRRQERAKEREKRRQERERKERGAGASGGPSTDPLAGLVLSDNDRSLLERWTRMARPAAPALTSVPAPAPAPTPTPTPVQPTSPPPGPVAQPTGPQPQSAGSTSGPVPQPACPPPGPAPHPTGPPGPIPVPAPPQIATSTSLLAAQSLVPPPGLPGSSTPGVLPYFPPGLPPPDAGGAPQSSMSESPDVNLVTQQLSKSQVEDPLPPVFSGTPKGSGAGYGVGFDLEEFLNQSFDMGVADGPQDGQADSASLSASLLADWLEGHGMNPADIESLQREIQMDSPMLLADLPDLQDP
# [15] = reducers of polyQ inclusions in PC12 cells, cell-based, NGF-treated PC12, GFPQ80 (AID 1614); conditions: PC12 NGF-treated GFP-polyQ80 inclusion reduction;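 also: lower means fewer inclusions and 0 means no inclusions at all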
# [16] = circadian clock period modulators, cell-based, LOPAC library, luminescence reporter (AID 2774; call rule not given here;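 also: values are relative to mean of DMSO wells on each plate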); conditions: circadian reporter cells, at 7 µM, actives lie on both sides
# [17] = phospholipid biosynthesis inhibitors in animal cells, primary screen, cell-based, LOPAC library, screen 4 (AID 1347384; call rule not given here); conditions: phospholipid biosynthesis inhibition screen, at 10 µM
# [18] = viability rescue of complex I mutant cybrids, primary screen, cell-based, galactose medium, ATP luminescence (AID 1645843;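 active = z-score of at least 1.8 in each of two replicates, scored against plate mean and spread of sample wells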;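 also: positive z means more ATP and so rescue of galactose-driven cybrid death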); conditions: complex I mutant cybrid cells, 72 h, stronger effect = higher value
# [19] = target: NAD(+) hydrolase SARM1 (Homo sapiens) (UniProt Q6SZW1); experiment: SARM1 TIR NADase inhibitors, cell lysate, NAD-Glo luminescence (AID 1508614;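 active = compound whose remaining NAD level is above about 45 nM, limit read from the data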;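 also: higher remaining NAD means stronger inhibition of SARM1 NADase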); conditions: SAM-TIR HEK293T lysate NADase, at 1 µM, stronger effect = higher value
# Chain of NAD(+) hydrolase SARM1 (Homo sapiens) (Q6SZW1 whole entry, looked up): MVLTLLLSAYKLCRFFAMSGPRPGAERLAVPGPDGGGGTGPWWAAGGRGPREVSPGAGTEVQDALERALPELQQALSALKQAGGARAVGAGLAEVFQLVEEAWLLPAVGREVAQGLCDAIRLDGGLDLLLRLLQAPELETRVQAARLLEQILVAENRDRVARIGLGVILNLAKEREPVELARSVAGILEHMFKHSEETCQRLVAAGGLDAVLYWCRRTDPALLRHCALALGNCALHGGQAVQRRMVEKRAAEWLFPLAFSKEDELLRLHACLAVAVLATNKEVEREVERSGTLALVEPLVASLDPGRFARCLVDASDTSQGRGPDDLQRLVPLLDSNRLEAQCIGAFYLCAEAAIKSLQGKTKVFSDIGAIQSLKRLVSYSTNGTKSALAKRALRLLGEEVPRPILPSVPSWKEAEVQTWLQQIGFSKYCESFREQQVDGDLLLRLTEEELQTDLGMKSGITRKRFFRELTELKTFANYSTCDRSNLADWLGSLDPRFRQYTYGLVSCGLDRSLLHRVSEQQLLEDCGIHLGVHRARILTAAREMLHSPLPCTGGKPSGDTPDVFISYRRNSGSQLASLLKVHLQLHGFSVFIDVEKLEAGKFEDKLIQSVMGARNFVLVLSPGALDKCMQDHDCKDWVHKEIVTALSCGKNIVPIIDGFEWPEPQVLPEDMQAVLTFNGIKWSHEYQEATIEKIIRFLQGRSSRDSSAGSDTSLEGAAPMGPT
# [20] = measured here: epithelial PC-3E GFP cell survival
# [21] = measured here: mesenchymal TEM4-18 mCherry cell survival
# [22] = stronger effect = lower value, cell number ratio, induced over uninduced
# [23] = measured here: relative caspase fold change +Dox/-Dox
# [24] = measured here: total cells with miR-34 induction, stronger effect = lower value
# [25] = measured here: total cells without miR-34 induction
# [26] = MELAS cybrid survival, CellTiter-Glo 48 h, stronger effect = higher value
# [27] = Rieske KO mouse fibroblast survival, CellTiter-Glo 72 h
smiles,measurement,setting,value
O=c1cc(-c2ccccc2)oc2cc(O)cc(O)c12,inhibition,[1],16.7%
same,score,[2],-0.45
same,rescue above control,[3],1.21
same,cytochrome c release ratio,[4],0.64
same,inhibition of aggregation,[5],83.3%
same,glutamate uptake change,[6],-33.9%
same,aggregation suppression score,[7],0.573
same,survival,[8],11.8 (inactive)
same,parasite load remaining,[9],112% (inactive) and 75% (inactive)
same,viability,[9],98.1% and 69.3%
same,inhibition,[10],13.6% (inactive)
same,red/green cell ratio (normalised),[11],0.89 (inactive)
same,normalised cell number,[11]; [20],1.21
same,normalised cell number,[11]; [21],1.08
same,fold change,[12]; [22],0.807 (inactive) and 0.948 (inactive)
same,fold change,[12]; [23],1.38 and 0.939
same,cell count,[12]; [24],5370 and 8220
same,cell count,[12]; [25],6660 and 8680
same,z-score,[13]; [26],-0.289 (inactive)
same,z-score,[13]; [27],0.583
same,luciferase signal,[14],136 AU (inactive)
NC(N)=NC(N)=Nc1ccccc1,inhibition,[1],53.4% and -16.9%
same,score,[2],1.25 and 0.9
same,rescue above control,[3],-3.01 and 7.54
same,cytochrome c release ratio,[4],0.86 and 1.03
same,inhibition of aggregation,[5],72.2% and 69.7%
same,glutamate uptake change,[6],-1.79% and -11.1%
same,inclusion score,[15],2
same,aggregation suppression score,[7],1.39 and 0.87
same,period change,[16],0.065 h (inactive)
same,inhibition,[10],-4.29% (inactive)
same,red/green cell ratio (normalised),[11],0.97 (inactive)
same,normalised cell number,[11]; [20],1.24
same,normalised cell number,[11]; [21],1.2
same,fold change,[12]; [22],1 (inactive) and 0.938 (inactive)
same,fold change,[12]; [23],1.38 and 0.627
same,cell count,[12]; [24],9810 and 9310
same,cell count,[12]; [25],9810 and 9920
same,outcome,[17],inactive
same,z-score,[18],0.085 (inactive) and -0.065 (inactive)
c1coc(CNc2ncnc3nc[nH]c23)c1,inhibition,[1],6.38%
same,score,[2],1.14
same,rescue above control,[3],19.9
same,cytochrome c release ratio,[4],1.1
same,inhibition of aggregation,[5],68.2%
same,glutamate uptake change,[6],-3.65%
same,inclusion score,[15],2
same,aggregation suppression score,[7],0.807
same,survival,[8],3.5 (inactive)
same,parasite load remaining,[9],122% (inactive) and 193% (inactive)
same,viability,[9],98% and 74%
same,inhibition,[10],6.86% (inactive)
same,red/green cell ratio (normalised),[11],1.01 (inactive)
same,normalised cell number,[11]; [20],1.05
same,normalised cell number,[11]; [21],1.07
same,fold change,[12]; [22],1.04 (inactive) and 1.1 (inactive)
same,fold change,[12]; [23],0.935 and 0.585
same,cell count,[12]; [24],8620 and 8070
same,cell count,[12]; [25],8250 and 7310
same,z-score,[13]; [26],-0.185 (inactive) and -0.0285 (inactive)
same,z-score,[13]; [27],-0.0997 and -0.188
same,luciferase signal,[14],84 AU (inactive)
CC[C@H]1OC(=O)[C@H](C)[C@@H](O[C@H]2C[C@@](C)(OC)[C@@H](O)[C@H](C)O2)[C@H](C)[C@@H](O[C@@H]2O[C@H](C)C[C@H](N(C)C)[C@H]2O)[C@](C)(O)C[C@@H](C)/C(=N\OCOCCOC)[C@H](C)[C@@H](O)[C@]1(C)O,inhibition,[1],1.74%
same,score,[2],0.81
same,rescue above control,[3],1.9
same,cytochrome c release ratio,[4],0.93
same,inhibition of aggregation,[5],60.6%
same,glutamate uptake change,[6],2.1%
same,inclusion score,[15],2
same,aggregation suppression score,[7],0.306
same,parasite load remaining,[9],160% (inactive) and 51.6% (inactive)
same,viability,[9],87.6% and 99.8%
same,inhibition,[10],16.8% (inactive)
same,red/green cell ratio (normalised),[11],1 (inactive)
same,normalised cell number,[11]; [20],1.13
same,normalised cell number,[11]; [21],1.13
same,fold change,[12]; [22],0.869 (inactive)
same,fold change,[12]; [23],4.54
same,cell count,[12]; [24],10400
same,cell count,[12]; [25],12000
same,z-score,[13]; [26],-0.323 (inactive)
same,z-score,[13]; [27],-0.397
same,remaining NAD,[19],10 nM (inactive)
same,luciferase signal,[14],84 AU (inactive)
